Measured values: PubChem BioAssay (NCI)
This is part of a sample that, as a whole, favours compounds with a hit. Of some 83,000 tested, about 20% had one in any assay.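 The endpoint reported here, percent growth, reads 100 for growth as untreated, 0 for no net growth and -100 for all cells dead.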 Active and inactive are the calls of the source. How the source made its calls: active means growth percent below 10; inactive means the rest.

How the values were obtained:
Experiment in all cases: NCI-60 one-dose screen, 48 h (100 = growth as untreated, 0 = no growth, -100 = all killed)
Details in all cases: 10 µM unless noted
SR leukemia = tested on: SR leukemia
RPMI-8226 leukemia = tested on: RPMI-8226 leukemia
OVCAR-8 ovarian = tested on: OVCAR-8 ovarian
OVCAR-5 ovarian = tested on: OVCAR-5 ovarian
OVCAR-4 ovarian = tested on: OVCAR-4 ovarian
SK-OV-3 ovarian = tested on: SK-OV-3 ovarian
IGROV1 ovarian = tested on: IGROV1 ovarian
OVCAR-3 ovarian = tested on: OVCAR-3 ovarian
HS 578T breast = tested on: HS 578T breast
NCI/ADR-RES ovarian = tested on: NCI/ADR-RES ovarian
T-47D breast = tested on: T-47D breast
BT-549 breast = tested on: BT-549 breast
MDA-MB-435 melanoma = tested on: MDA-MB-435 melanoma
SW-620 colon = tested on: SW-620 colon
MCF7 breast = tested on: MCF7 breast
HCT-116 colon = tested on: HCT-116 colon
HCC-2998 colon = tested on: HCC-2998 colon
KM12 colon = tested on: KM12 colon

Measured: growth

CCOC(=O)N1CCN(c2nc(Nc3cc(C)[nH]n3)c3ccccc3n2)CC1
inactive: SR leukemia 17.3% | RPMI-8226 leukemia 37.3% | OVCAR-8 ovarian 74% | OVCAR-5 ovarian 55.9% | OVCAR-4 ovarian 49.5% | SK-OV-3 ovarian 47.8% | IGROV1 ovarian 35.6% | OVCAR-3 ovarian 55.3% | HS 578T breast 29.6% | NCI/ADR-RES ovarian 55.4% | T-47D breast 37.4% | BT-549 breast 56.8% | MDA-MB-435 melanoma 14% | SW-620 colon 41.8% | MCF7 breast 27.5% | HCT-116 colon 34.1% | HCC-2998 colon 69% | KM12 colon 21.4%

CCCCCN(CCCCC)CCC[C@@H](C)[C@H]1CC[C@H]2[C@@H]3[C@H](OCCCN)C[C@@H]4C[C@H](OCCCN)CC[C@]4(C)[C@H]3C[C@H](OCCCN)[C@]12C
inactive: SR leukemia 19.2% | OVCAR-8 ovarian 55.3% | OVCAR-5 ovarian 66.2% | OVCAR-4 ovarian 85.2% | SK-OV-3 ovarian 93.2% | IGROV1 ovarian 29.6% | OVCAR-3 ovarian 107% | HS 578T breast 66.9% | NCI/ADR-RES ovarian 76% | T-47D breast 68.1% | BT-549 breast 55% | SW-620 colon 45.9% | MCF7 breast 74.8% | HCT-116 colon 22.7% | HCC-2998 colon 59.6% | KM12 colon 22.5%
active: RPMI-8226 leukemia -17.7% | MDA-MB-435 melanoma -13.6%

Cc1ccc2c(c1)C(=O)/C(=C/c1ccc(OCC(=O)c3ccccc3)cc1)O2
inactive: SR leukemia 107% | RPMI-8226 leukemia 216% | OVCAR-8 ovarian 106% | OVCAR-5 ovarian 107% | OVCAR-4 ovarian 83.9% | SK-OV-3 ovarian 106% | IGROV1 ovarian 75.9% | OVCAR-3 ovarian 106% | HS 578T breast 105% | NCI/ADR-RES ovarian 88.1% | T-47D breast 77.8% | BT-549 breast 112% | MDA-MB-435 melanoma 106% | SW-620 colon 108% | MCF7 breast 88.7% | HCT-116 colon 93.4% | HCC-2998 colon 125% | KM12 colon 101%

CS(=O)(=O)c1ccc(-c2cnc3ccc(-c4cccc(S(C)(=O)=O)c4)nn23)cc1
inactive: SR leukemia 21.1% | RPMI-8226 leukemia 18.8% | OVCAR-8 ovarian 53.1% | OVCAR-5 ovarian 44.2% | OVCAR-4 ovarian 72.8% | SK-OV-3 ovarian 43.4% | IGROV1 ovarian 14% | OVCAR-3 ovarian 33.3% | HS 578T breast 10% | NCI/ADR-RES ovarian 80.9% | T-47D breast 18.7% | BT-549 breast 23% | MDA-MB-435 melanoma 49.6% | SW-620 colon 75.6% | MCF7 breast 18.4% | HCT-116 colon 34% | HCC-2998 colon 55.4% | KM12 colon 47.1%

CCCCCCCCCCNC(=O)CCl
inactive: SR leukemia 51.4% | RPMI-8226 leukemia 82.3% | OVCAR-8 ovarian 47.8% | OVCAR-5 ovarian 111% | OVCAR-4 ovarian 80.3% | SK-OV-3 ovarian 111% | IGROV1 ovarian 44.1% | OVCAR-3 ovarian 52.8% | HS 578T breast 84.6% | NCI/ADR-RES ovarian 73% | T-47D breast 41.1% | BT-549 breast 49% | MDA-MB-435 melanoma 89.6% | SW-620 colon 93.3% | MCF7 breast 74.5% | HCT-116 colon 69.3% | HCC-2998 colon 84.4% | KM12 colon 67.4%

C=C1CC[C@@H]2[C@](C)(COC(C)=O)[C@H](OC(C)=O)CC[C@@]2(C)[C@@H]1CC(Nc1ccc(S(=O)(=O)Nc2nc(C)cc(C)n2)cc1)C1=CCOC1=O (stereo partly drawn)
active: RPMI-8226 leukemia 2.24%
inactive: SR leukemia 22.2% | OVCAR-8 ovarian 62% | OVCAR-5 ovarian 103% | OVCAR-4 ovarian 65% | SK-OV-3 ovarian 112% | IGROV1 ovarian 81.5% | OVCAR-3 ovarian 44.8% | HS 578T breast 99.8% | NCI/ADR-RES ovarian 66.6% | T-47D breast 68.8% | BT-549 breast 71.9% | MDA-MB-435 melanoma 67% | SW-620 colon 40% | MCF7 breast 40.3% | HCT-116 colon 39.2% | HCC-2998 colon 100% | KM12 colon 64.7%

CCOC(=O)C(Cc1cc(I)c(O)c(I)c1)NC(=O)c1ccccc1 (stereo not drawn)
inactive: SR leukemia 88.9% | RPMI-8226 leukemia 89.5% | OVCAR-8 ovarian 97.7% | OVCAR-5 ovarian 96.1% | OVCAR-4 ovarian 108% | SK-OV-3 ovarian 94.1% | IGROV1 ovarian 99% | OVCAR-3 ovarian 108% | HS 578T breast 87% | NCI/ADR-RES ovarian 106% | T-47D breast 86.6% | BT-549 breast 101% | MDA-MB-435 melanoma 100% | SW-620 colon 94.4% | MCF7 breast 92.5% | HCT-116 colon 96.2% | HCC-2998 colon 119% | KM12 colon 102%

COC1/C=C\OC2(C)Oc3c(C)c(O)c4c(O)c(c(CN(C)CCO)c(O)c4c3C2=O)NC(=O)/C(C)=C\C=C/C(C)C(O)C(C)C(O)C(C)C(OC(C)=O)C1C (stereo not drawn)
inactive: SR leukemia 91.2% | RPMI-8226 leukemia 86.4% | OVCAR-8 ovarian 90.7% | OVCAR-5 ovarian 91.7% | OVCAR-4 ovarian 84.5% | SK-OV-3 ovarian 96.6% | IGROV1 ovarian 95.9% | OVCAR-3 ovarian 111% | HS 578T breast 104% | NCI/ADR-RES ovarian 103% | T-47D breast 89.3% | BT-549 breast 105% | MDA-MB-435 melanoma 111% | SW-620 colon 105% | MCF7 breast 91.6% | HCT-116 colon 107% | HCC-2998 colon 121% | KM12 colon 106%

C=C(C[n+]1ccccc1)[C@@H]1CC[C@]2(C(=O)OC)CC[C@]3(C)[C@H](CC[C@@H]4[C@@]5(C)CC[C@H](O)C(C)(C)[C@@H]5CC[C@]43C)[C@@H]12
inactive: SR leukemia 108% | RPMI-8226 leukemia 91.1% | OVCAR-8 ovarian 102% | OVCAR-5 ovarian 102% | OVCAR-4 ovarian 99.7% | SK-OV-3 ovarian 95% | IGROV1 ovarian 98% | OVCAR-3 ovarian 108% | HS 578T breast 101% | NCI/ADR-RES ovarian 103% | T-47D breast 82.5% | BT-549 breast 99% | MDA-MB-435 melanoma 91.8% | SW-620 colon 91.6% | MCF7 breast 97.7% | HCT-116 colon 97% | HCC-2998 colon 104% | KM12 colon 103%

Cn1c(=O)c2c(ncn2CC[N+](C)(C)C)n(C)c1=O
inactive: SR leukemia 94.7% | RPMI-8226 leukemia 104% | OVCAR-8 ovarian 105% | OVCAR-5 ovarian 105% | OVCAR-4 ovarian 105% | SK-OV-3 ovarian 99.4% | IGROV1 ovarian 102% | OVCAR-3 ovarian 105% | HS 578T breast 110% | NCI/ADR-RES ovarian 102% | T-47D breast 88.8% | BT-549 breast 115% | MDA-MB-435 melanoma 104% | SW-620 colon 106% | MCF7 breast 99.9% | HCT-116 colon 100% | HCC-2998 colon 102% | KM12 colon 105%

COc1cnc2c(c1)C(=O)c1c-2n(CCCN2CCN(C)CC2)c(=O)c2cc([N+](=O)[O-])ccc12
active: SR leukemia -23.6% | RPMI-8226 leukemia -41.6% | OVCAR-8 ovarian -21.9% | OVCAR-4 ovarian -81.7% | IGROV1 ovarian -55.2% | OVCAR-3 ovarian -84.6% | NCI/ADR-RES ovarian -2.68% | T-47D breast -57.2% | BT-549 breast -54.6% | MDA-MB-435 melanoma -93.8% | SW-620 colon -73% | MCF7 breast -40.1% | HCT-116 colon -83.8% | KM12 colon -29%
inactive: OVCAR-5 ovarian 111% | SK-OV-3 ovarian 86.6% | HS 578T breast 94.8% | HCC-2998 colon 95.1%

C=C1C(=O)O[C@H]2[C@H]1CC/C(Cn1cc(Cn3ccc4cc(Cl)ccc43)nn1)=C\CC[C@@]1(C)O[C@@H]21
active: SR leukemia -27% | RPMI-8226 leukemia -42.3% | OVCAR-8 ovarian -38.8% | IGROV1 ovarian 2.27% | OVCAR-3 ovarian -91.2% | T-47D breast -47.6% | MDA-MB-435 melanoma 1.14% | SW-620 colon -75.7% | MCF7 breast -77.5% | HCT-116 colon -91.5%
inactive: OVCAR-5 ovarian 69.5% | OVCAR-4 ovarian 14.3% | SK-OV-3 ovarian 85.9% | HS 578T breast 52.1% | NCI/ADR-RES ovarian 50.6% | BT-549 breast 22.8% | HCC-2998 colon 39.1% | KM12 colon 52%

C/C(=C(/c1ccc(O)cc1)c1ccc(OCCN2CCCC2)cc1)c1ccccc1
inactive: RPMI-8226 leukemia 11.9% | OVCAR-8 ovarian 83% | OVCAR-5 ovarian 80.5% | OVCAR-4 ovarian 54.5% | SK-OV-3 ovarian 80.1% | IGROV1 ovarian 76.1% | OVCAR-3 ovarian 74% | HS 578T breast 66.8% | NCI/ADR-RES ovarian 62.9% | T-47D breast 28.5% | BT-549 breast 64% | MDA-MB-435 melanoma 39.9% | SW-620 colon 67.8% | MCF7 breast 22.2% | HCT-116 colon 41.2% | HCC-2998 colon 66.3% | KM12 colon 51.6%
active: SR leukemia -11.3%

CS(=O)CCCCCN=C=S (stereo not drawn)
active: SR leukemia -13.9% | RPMI-8226 leukemia 5.22% | OVCAR-8 ovarian -8.89% | SK-OV-3 ovarian 8.97% | IGROV1 ovarian 7.98% | OVCAR-3 ovarian -20.4% | NCI/ADR-RES ovarian 1.36% | T-47D breast -26.3% | BT-549 breast 2.12% | SW-620 colon 5.5% | MCF7 breast 0.852% | HCT-116 colon -2.02% | HCC-2998 colon -11.3% | KM12 colon -12.6%
inactive: OVCAR-5 ovarian 11.6% | OVCAR-4 ovarian 21.4% | HS 578T breast 11.6% | MDA-MB-435 melanoma 20.4%

O=C1/C(=C/c2ccc(Cl)cc2Cl)CN(S(=O)(=O)c2ccccc2)C/C1=C\c1ccc(Cl)cc1Cl
inactive: OVCAR-8 ovarian 13.6% | OVCAR-4 ovarian 22.6% | SK-OV-3 ovarian 44.7% | HS 578T breast 37.9% | NCI/ADR-RES ovarian 20.5% | T-47D breast 23.7% | MCF7 breast 13.9%
active: SR leukemia -11.6% | RPMI-8226 leukemia -21.9% | OVCAR-5 ovarian -3.2% | IGROV1 ovarian -24.3% | OVCAR-3 ovarian -36.4% | BT-549 breast -72.8% | MDA-MB-435 melanoma 3.98% | SW-620 colon -15.2% | HCT-116 colon -84% | HCC-2998 colon -15.3% | KM12 colon -57.2%

O=C1OC2C(I)C3CC2C1C3c1ccccc1 (stereo not drawn)
inactive: SR leukemia 86.8% | RPMI-8226 leukemia 106% | OVCAR-8 ovarian 112% | OVCAR-5 ovarian 93% | OVCAR-4 ovarian 96.3% | SK-OV-3 ovarian 116% | IGROV1 ovarian 111% | OVCAR-3 ovarian 120% | HS 578T breast 143% | NCI/ADR-RES ovarian 101% | T-47D breast 95.2% | BT-549 breast 152% | MDA-MB-435 melanoma 131% | SW-620 colon 96.1% | MCF7 breast 109% | HCT-116 colon 96.8% | HCC-2998 colon 105% | KM12 colon 108%
